{
  "source": "the OligoGym collection",
  "data": [
    {"target": "SLC9A10", "experiment": "pooled miR-30 sensor sort-seq; sequence = guide strand", "settings": "shRNA", "values": [
      {"sequence": "TAGTCTGTGTCAATTATCGGAA", "sensor-assay potency score (higher = more potent)": -0.585},
      {"sequence": "TAGTCTTTGGTCAAAATCCATA", "sensor-assay potency score (higher = more potent)": -1.27},
      {"sequence": "TACAGTTGAACTTTGTCCCCAG", "sensor-assay potency score (higher = more potent)": 0.193},
      {"sequence": "TATATGAACAAATTCCACCCAC", "sensor-assay potency score (higher = more potent)": -0.00398},
      {"sequence": "TTTATGTTTAGGAACAAACTTT", "sensor-assay potency score (higher = more potent)": -0.563},
      {"sequence": "TTAAGCAGTTTATCTCTCCTAT", "sensor-assay potency score (higher = more potent)": -0.373},
      {"sequence": "TATGATTGACATCATCACCAAA", "sensor-assay potency score (higher = more potent)": -0.934},
      {"sequence": "TAACATTTCTTTCTTCTTGAAT", "sensor-assay potency score (higher = more potent)": -0.801}
    ]},
    {"target": "SLC9A5", "experiment": "pooled miR-30 sensor sort-seq; sequence = guide strand", "settings": "shRNA", "values": [
      {"sequence": "AAGGTCTAGACTTAGACCCAGA", "sensor-assay potency score (higher = more potent)": -1.07},
      {"sequence": "TTGTCAAAGAACAGCCTGCTAG", "sensor-assay potency score (higher = more potent)": -0.67},
      {"sequence": "AAGTTGTCAAAGAACAGCCTGC", "sensor-assay potency score (higher = more potent)": -0.191},
      {"sequence": "TTACTTTCCGAGACAGGTGAAA", "sensor-assay potency score (higher = more potent)": -0.787},
      {"sequence": "TTCTCTGTCTCTGAACTGTCGC", "sensor-assay potency score (higher = more potent)": -0.349},
      {"sequence": "TAGAGCGTGGATCAGAAGGTAG", "sensor-assay potency score (higher = more potent)": -0.999},
      {"sequence": "TACAAGTCCAGCCTGCTGCAAG", "sensor-assay potency score (higher = more potent)": -0.602},
      {"sequence": "TTCTGCTGGAAGACCTCCTTGT", "sensor-assay potency score (higher = more potent)": 0.342},
      {"sequence": "TATCACAGCAGCTGTGTCCTGA", "sensor-assay potency score (higher = more potent)": 0.318},
      {"sequence": "TCTGTCTCTGAACTGTCGCTCT", "sensor-assay potency score (higher = more potent)": 0.00832},
      {"sequence": "TTAAGCAACAGGCCTGAACTGA", "sensor-assay potency score (higher = more potent)": -1.07},
      {"sequence": "TTGAACTGGATGCACCAGTGGG", "sensor-assay potency score (higher = more potent)": -0.899}
    ]},
    {"target": "SLC9A7", "experiment": "pooled miR-30 sensor sort-seq; sequence = guide strand", "settings": "shRNA", "values": [
      {"sequence": "TTAAGCTGTATCCAGCATGAAA", "sensor-assay potency score (higher = more potent)": -1.54},
      {"sequence": "TTCATTCTGGTCCTCTTCGGAG", "sensor-assay potency score (higher = more potent)": -1.15},
      {"sequence": "TTGGTTATCGTACACCTGGGGA", "sensor-assay potency score (higher = more potent)": -0.959},
      {"sequence": "TTTGGTAAACTTAGTCACGTTG", "sensor-assay potency score (higher = more potent)": -0.343},
      {"sequence": "TTTATCTGAGAGCTGTCCCATA", "sensor-assay potency score (higher = more potent)": -0.106},
      {"sequence": "TCGACTTCTTGATTCCACCGAC", "sensor-assay potency score (higher = more potent)": 0.212},
      {"sequence": "TATTCGAAGAACTTTCCGCTGA", "sensor-assay potency score (higher = more potent)": 0.32},
      {"sequence": "TACAACACCTGTAAATCCGCAG", "sensor-assay potency score (higher = more potent)": -0.278},
      {"sequence": "TTGAAAGCTGTCGTTGTTGGGT", "sensor-assay potency score (higher = more potent)": -0.0314},
      {"sequence": "TCTTCTTTAAGCTGTATCCAGC", "sensor-assay potency score (higher = more potent)": -0.509},
      {"sequence": "TAATGAAGCATGAAACAGCAGT", "sensor-assay potency score (higher = more potent)": -0.713},
      {"sequence": "TAAGACTTGAAAGCTGTCGTTG", "sensor-assay potency score (higher = more potent)": 0.00174}
    ]},
    {"target": "SLCO4C1", "experiment": "pooled miR-30 sensor sort-seq; sequence = guide strand", "settings": "shRNA", "values": [
      {"sequence": "TTGAACTTCAATACTTTTCCTA", "sensor-assay potency score (higher = more potent)": 0.743},
      {"sequence": "TATATGATTCAGATACACCAGC", "sensor-assay potency score (higher = more potent)": -0.633},
      {"sequence": "TAATATTCAAGTATGCTGCTTC", "sensor-assay potency score (higher = more potent)": 0.868},
      {"sequence": "TAGACTAATATATTTGTTCAGT", "sensor-assay potency score (higher = more potent)": -0.742},
      {"sequence": "TTATTTAAAAAGTATCACCTTA", "sensor-assay potency score (higher = more potent)": 0.0246},
      {"sequence": "TTGAATAATATTATCACAGAAT", "sensor-assay potency score (higher = more potent)": -0.992},
      {"sequence": "TTTGTAAATATGATTGTCCATA", "sensor-assay potency score (higher = more potent)": -1.19},
      {"sequence": "TTGTCTGTGATTAACACACCTT", "sensor-assay potency score (higher = more potent)": -0.412}
    ]}
  ]
}
